The record followed here is PubChem BioAssay.

Broadly, the inhibition is the change of the read-out against control, counted positive when it falls.

Activity calls are given as the source filed them.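 How the source made its calls, unless noted: active means inhibition at or above 50% at 10 µM; inactive means inhibition below 50%.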

A short description of assay [1]: inhibitors of TNFa-induced NFkB p65 translocation, primary screen, imaging, HUVEC, MLSMR starter and 10KST1 sets (AID 438;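 active means inhibition above 20% together with a positive visual image hit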;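 further: compound added about 3h40 before a 20 min TNFalpha stimulation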;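 on inhibition: signal is the nuclear over cytoplasmic p65 intensity ratio per well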). The following applies: HUVEC TNFa-induced p65 nuclear translocation; cell count: measured here: nuclei count (cytotoxicity indicator), at 2.08 µM; inhibition: at 2 µM, stronger effect = higher value, 0% TNFa-plus-vehicle, 100% no-TNFa wells.
The nature of assay [2]: inhibitors of mutant huntingtin aggregation, primary screen, imaging, exon1htt(103Q)mCFP cells, high-content imaging (AID 483;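 active means visual image review flags a hit and inhibition of aggregation exceeds 20%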;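 further: compound exposure lasted 3 days before fixation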;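 on nuclei count: percent of the per-plate median nuclei count of sample wells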). The following applies: exon1htt(103Q)mCFP cell line, aggregate imaging, at 2 µM; inhibition of aggregation: stronger effect = higher value; nuclei count: measured here: cell count, toxicity.
Assay [3] is described as follows: inhibitors of E-selectin induction by TNFa, primary screen, imaging, HUVEC, immunofluorescence, MLSMR starter and 10KST1 sets (AID 487;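 active means visually confirmed hit in the image check and inhibition above 20%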;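 on inhibition: signal is fraction of cell area covered by stained E-selectin grains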;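 on nuclei count: 100% = median nuclei count of all wells on the same plate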). To be noted: HUVEC TNFalpha-induced E-selectin immunofluorescence imaging, at 2 µM; inhibition: stronger effect = higher value; nuclei count: measured here: cell number, toxicity.
The target in assay [4] is Voltage-gated potassium channel subunit beta-2 (Rattus norvegicus) (UniProt P62483). The assay can be described thus: KvBeta enzyme negative modulators, primary screen, biochemical, NADPH fluorescence (AID 622;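 active means fluorescence slope higher than the sample average by over 3 SD, cut at about -0.22 in these data, passing the limit was not always enough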;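 further: slope of raw intensity against log time taken from 70 to 1610 s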). To be noted: recombinant KvBeta, 4-cyanobenzaldehyde reduction, at 10 µM, stronger effect = higher value.
Chain of Voltage-gated potassium channel subunit beta-2 (Rattus norvegicus) (P62483 whole entry, looked up): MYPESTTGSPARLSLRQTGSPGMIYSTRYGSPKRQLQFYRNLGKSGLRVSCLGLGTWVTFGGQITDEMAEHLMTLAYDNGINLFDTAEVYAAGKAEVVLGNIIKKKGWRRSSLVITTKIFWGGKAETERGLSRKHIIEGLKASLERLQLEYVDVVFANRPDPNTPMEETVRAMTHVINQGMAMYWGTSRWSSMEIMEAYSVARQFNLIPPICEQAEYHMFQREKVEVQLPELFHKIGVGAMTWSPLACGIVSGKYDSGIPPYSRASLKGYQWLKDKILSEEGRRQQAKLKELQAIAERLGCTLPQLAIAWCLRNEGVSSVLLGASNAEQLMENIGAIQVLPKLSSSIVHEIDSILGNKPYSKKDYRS
Assay [5] has the same target. In words: KvBeta positive modulators, primary screen, biochemical, NADPH fluorescence (AID 623;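 active means NADPH fluorescence slope more negative than the mean of all samples by about 3 SD, 99.7% confidence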;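 further: fluorescence intensity change per second fitted from 20 to 320 s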). The following applies: Recombinant KvBeta, NADPH fluorescence decrease slope, 10 min; at 10 µM; stronger effect = lower value.
The target of assay [6] is Alpha-2C adrenergic receptor (Homo sapiens) (UniProt P18825). The assay can be described thus: modulators of alpha2C/GIRK thallium flux, primary screen, cell-based, HEK293 alpha2C/GIRK1/2 (AID 624;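 active means fluorescence slope after compound addition differing from the mean of all screened samples at 99.7% confidence, in either direction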;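 further: slope of fluorescence ratio to pre-addition baseline per second over 15 to 24 s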). To be noted: thallium flux BTC fluorescence, at 10 µM, actives lie on both sides.
Chain of Alpha-2C adrenergic receptor (Homo sapiens) (P18825 whole entry, looked up): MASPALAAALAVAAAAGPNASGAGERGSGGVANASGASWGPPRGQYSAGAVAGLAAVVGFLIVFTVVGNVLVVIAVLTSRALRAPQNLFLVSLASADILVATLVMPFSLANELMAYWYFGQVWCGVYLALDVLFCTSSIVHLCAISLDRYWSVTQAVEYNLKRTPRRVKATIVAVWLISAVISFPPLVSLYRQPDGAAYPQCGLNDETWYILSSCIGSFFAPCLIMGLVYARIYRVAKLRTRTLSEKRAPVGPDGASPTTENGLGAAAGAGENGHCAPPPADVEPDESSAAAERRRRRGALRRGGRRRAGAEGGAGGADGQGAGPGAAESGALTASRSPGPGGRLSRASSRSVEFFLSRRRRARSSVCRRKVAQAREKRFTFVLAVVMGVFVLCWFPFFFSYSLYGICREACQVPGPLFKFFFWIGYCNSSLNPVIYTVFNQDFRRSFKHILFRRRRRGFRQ
Assay [7] in a line: inhibitors of Sendai virus-induced IRF3 signaling, primary screen, TLR/RLR signaling modifier project, cell-based, Sendai virus stimulus, luciferase, 10K MLSCN set (AID 602276).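 Further: firefly luciferase from ISG56 promoter only with Renilla not read in this screen; 0% = Sendai virus plus DMSO and 100% = medium plus DMSO without virus.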 To be noted: HEK293 RL24 IRF3 luciferase reporter, at 10 µM, stronger effect = higher value. On the technique in general: A reporter such as luciferase makes a cellular process visible.
The nature of assay [8]: inhibitors of poly I:C-induced TLR3 signaling, primary screen, cell-based, poly I:C stimulus, luciferase, 10K MLSCN set (AID 602277;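 active means inhibition of the reporter signal at or above 50%; inactive means inhibition below 50%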). To be noted: HEK293-TLR3 RL24 IRF3 luciferase reporter, at 10 µM, stronger effect = higher value.

In the case of `CC(=O)c1ccc(-c2nc3ccccc3n2C)o1`, in assay [1], the cell count amounted to 365. The inhibition in assay [1] was 4.7% (inactive); in assay [3] it was -11.8% (inactive); in assay [7], -22.8% (inactive); in assay [8] it was -73.6% (inactive). The inhibition of aggregation in assay [2] is -13.2% (inactive). Besides, the figures for the nuclei count in assay [2] and in assay [3] were 105% and 108%, respectively. Also, the fluorescence slope in assay [4] is -0.0212 (active). Moreover, the NADPH fluorescence slope in assay [5] is 5.6e-07 (inactive). In assay [6], the slope is 0.00571 (inactive).

Turning to `CC(=O)Oc1ccc(-c2ccc(C(=O)O)cc2)cc1`, in assay [1], the cell count stood at 385. Moreover, the inhibition was -6.5% (inactive) in assay [1], 35.1% (inactive) in assay [3], 4.99% (inactive) in assay [7] and 14.8% (inactive) in assay [8]. The inhibition of aggregation in assay [2] was 17.9% (inactive). The nuclei count was determined as 99.6% in assay [2] and 102% in assay [3]. Moreover, the fluorescence slope in assay [4] was -0.315 (inactive). Moreover, the NADPH fluorescence slope in assay [5] is -7.2e-06 (inactive). Besides, the slope in assay [6] is 0.00672 (inactive).

For the compound `CC(C)(C)c1ccc(C(=O)Nc2cnccn2)cc1`, in assay [1], the cell count is 351. Besides, the inhibition in assay [1] is 1.7% (inactive); in assay [3] it was 11.6% (inactive); in assay [7], -50.1% (inactive); in assay [8], -138% (inactive). Moreover, the inhibition of aggregation in assay [2] is 7.6% (inactive). Also, the results for the nuclei count in assay [2] and in assay [3] were 100% and 108%, respectively. Further, in assay [4], the fluorescence slope is -0.379 (inactive). Besides, the NADPH fluorescence slope in assay [5] was -6.5e-05 (inactive). For the same compound, the slope in assay [6] was 0.0039 (inactive).

On to `Cc1cc(C)nc(N(C#N)CC(=O)N2CCC(C(N)=O)CC2)n1`, for which the cell count in assay [1] is 553. The inhibition in assay [1] was -16.4% (inactive); in assay [3], 21.6% (inactive); in assay [7], 14.2% (inactive); in assay [8] it was 13.3% (inactive). In assay [2], the inhibition of aggregation was 12.3% (inactive). Moreover, the nuclei count in assay [2] worked out at 98.2%; in assay [3], 98.4%. In addition, in assay [4], the fluorescence slope was -0.489 (inactive). Also, in assay [5], the NADPH fluorescence slope was 1.8e-05 (inactive). In addition, the slope in assay [6] was 0.00455 (inactive).

Take `COC(=O)c1cc(OC)c(OCc2cc(C(=O)OC)oc2C)c(OC)c1`: the cell count in assay [1] was found to be 753. Besides, the inhibition in assay [1] is 1.5% (inactive); in assay [3] it was 32.8% (inactive); in assay [7], 17% (inactive); in assay [8], 34.7% (inactive). Further, the inhibition of aggregation in assay [2] is -6.3% (inactive). Further, the results for the nuclei count in assay [2] and in assay [3] were 106% and 85.7%, respectively. For the same compound, the fluorescence slope in assay [4] is -0.396 (inactive). For the same compound, the NADPH fluorescence slope in assay [5] is -6.5e-05 (inactive). Also, in assay [6], the slope was 0.00675 (inactive).

For `CCN(CCCNC(=O)C1CCN(S(=O)(=O)c2cccc3nonc23)CC1)Cc1ccccc1`, the cell count in assay [1] is 297. The inhibition was 16.9% (inactive) in assay [1], -72.5% (inactive) in assay [3], 13.3% (inactive) in assay [7] and 29.8% (inactive) in assay [8]. Moreover, the inhibition of aggregation in assay [2] was 14.3% (inactive). For the same compound, the nuclei count in assay [2] is 92.7%; in assay [3] it was 110%. Besides, the fluorescence slope in assay [4] was -0.43 (inactive). Besides, in assay [5], the NADPH fluorescence slope is -4.9e-05 (inactive). Moreover, in assay [6], the slope is 0.00388 (inactive).

For `Cc1ccc(N2CCN(C(=O)c3ccccc3)CC2)c(C)c1`, the cell count in assay [1] was 484. Further, the inhibition in assay [1] was -0.5% (inactive); in assay [3], -70.1% (inactive); in assay [7], 12% (inactive); in assay [8] it was 0.924% (inactive). Also, the inhibition of aggregation in assay [2] was 1.9% (inactive). Further, the values for the nuclei count in assay [2] and in assay [3] were 100% and 106%, respectively. Further, the fluorescence slope in assay [4] was -0.413 (inactive). The NADPH fluorescence slope in assay [5] was -6.4e-05 (inactive). Further, the slope in assay [6] was 0.00418 (inactive).

As for `Cc1ccc2c(c1)nnn2C1CCN(C(=O)NC23CC4CC(CC(C4)C2)C3)CC1`, in assay [1], the cell count came to 471. Also, the inhibition is -9.4% (inactive) in assay [1], 19.9% (inactive) in assay [3], 18.3% (inactive) in assay [7] and 22.5% (inactive) in assay [8]. Also, the inhibition of aggregation in assay [2] was 11.5% (inactive). For the same compound, the nuclei count turned out to be 122% in assay [2] and 98.1% in assay [3]. Moreover, the fluorescence slope in assay [4] is -0.423 (inactive). In assay [5], the NADPH fluorescence slope is -4e-05 (inactive). The slope in assay [6] was 0.00535 (inactive).

Regarding `c1ccc2c(c1)nc(NC1CCCCC1)c1nncn12`, the cell count in assay [1] is 446. The inhibition is -0.5% (inactive) in assay [1], -47.5% (inactive) in assay [3], 0.474% (inactive) in assay [7] and 32.3% (inactive) in assay [8]. In assay [2], the inhibition of aggregation is 11.8% (inactive). Besides, the nuclei count was determined as 55.9% in assay [2] and 113% in assay [3]. The fluorescence slope in assay [4] was -0.595 (inactive). The NADPH fluorescence slope in assay [5] was -1.7e-05 (inactive). The slope in assay [6] was 0.0061 (inactive).

For the compound `CC1CC(C)CN(c2ncnc3c2cnn3-c2ccc(Cl)cc2)C1` (centres undefined), in assay [1], the cell count worked out at 584. Further, the inhibition in assay [1] was 3.4% (inactive); in assay [3] it was -52.4% (inactive); in assay [7], 37.3% (inactive); in assay [8], 11.5% (inactive). Besides, the inhibition of aggregation in assay [2] was 12.1% (inactive). The figures for the nuclei count in assay [2] and in assay [3] were 79.5% and 112%, respectively. Further, in assay [4], the fluorescence slope is -0.504 (inactive). In addition, the NADPH fluorescence slope in assay [5] was -2e-05 (inactive). Further, the slope in assay [6] was 0.00874 (inactive).

`CC(=O)Nc1ccc(S(=O)(=O)NCC2CCC(C(=O)NCCCN3CCCC3=O)CC2)cc1` (centres undefined): the cell count in assay [1] stood at 318. The inhibition was -0.8% (inactive) in assay [1], -15.4% (inactive) in assay [3], 20.7% (inactive) in assay [7] and 19.4% (inactive) in assay [8]. Also, in assay [2], the inhibition of aggregation is 5.9% (inactive). The nuclei count was 112% in assay [2] and 106% in assay [3]. Besides, in assay [4], the fluorescence slope was -0.484 (inactive). Besides, the NADPH fluorescence slope in assay [5] was -3.3e-05 (inactive). In addition, in assay [6], the slope was 0.00457 (inactive).

In the case of `O=C(c1ccco1)N(Cc1cc2ccccc2[nH]c1=O)C1CCCCC1`, the cell count in assay [1] came out at 312. Further, the inhibition in assay [1] is 4.8% (inactive); in assay [3], -42.1% (inactive); in assay [7] it was -3.39% (inactive); in assay [8], 6.38% (inactive). Besides, the inhibition of aggregation in assay [2] was -13.6% (inactive). The results for the nuclei count in assay [2] and in assay [3] were 114% and 115%, respectively. Moreover, the fluorescence slope in assay [4] was -0.617 (inactive). Moreover, the NADPH fluorescence slope in assay [5] is 2e-05 (inactive). In addition, in assay [6], the slope is 0.00525 (inactive).

On to `Cc1c(C)[n+](=O)c2c(n1[O-])CCCCC2`, for which, in assay [1], the cell count came out at 545. Also, the inhibition in assay [1] is -27.9% (inactive); in assay [3], 36.9% (inactive); in assay [7] it was -0.779% (inactive); in assay [8], 22.1% (inactive). The inhibition of aggregation in assay [2] is 10.6% (inactive). The nuclei count in assay [2] is 81.3%; in assay [3], 63.9%. The fluorescence slope in assay [4] is -0.491 (inactive). In addition, the NADPH fluorescence slope in assay [5] is -4.7e-05 (inactive). Moreover, the slope in assay [6] was 0.00652 (inactive).

Take `Cn1c(C(=O)NCCN2CCN(c3ccccc3F)CC2)cc2c(=O)n(C)c3ccccc3c21`: the cell count in assay [1] stood at 1100. Also, the inhibition was 11% (inactive) in assay [1], -30.2% (inactive) in assay [3], 4.48% (inactive) in assay [7] and 16% (inactive) in assay [8]. In assay [2], the inhibition of aggregation is 12.6% (inactive). In addition, the nuclei count in assay [2] worked out at 119%; in assay [3] it was 112%. Moreover, the fluorescence slope in assay [4] is -0.571 (inactive). Moreover, the NADPH fluorescence slope in assay [5] was -2.1e-05 (inactive). The slope in assay [6] is 0.00598 (inactive).
